# According to PubChem BioAssay AID1159580 (chemical genetic matrix, 2015):
# Values joined by “and” are separate entries in the source; they are usually repeats but may differ in a detail not shown here. Identical values can stand only once. About 2,000 (36%) of roughly 5,500 compounds were called active. About 18% were inconclusive and are not listed. This is one part of the list. Values without a mark were called inactive. Cut-off read from the data, not from the text of the source: active = normalized growth mostly below about 0.91 (no sharp cut-off); inconclusive = no clear call, values can overlap the other calls; inactive = mostly above about 0.92.
# Assay: chemical genetic growth profiling, strain panel (AID 1159580);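 note: tested at 20 µM; growth read once vehicle control cultures reached saturation at 30 °C; 1 = growth at the plate median or of vehicle wells; lower values mean less growth of the strain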
# Conditions: growth OD
compound,measurement,setting,value
O=c1[nH]c2ccccc2n1C1CCN(CCCC(c2ccc(F)cc2)c2ccc(F)cc2)CC1,normalized growth,"S. cerevisiae deletion strains, locus YJR075W, strain HOC1, stronger effect = lower value",0.954 and 0.993
same,normalized growth,"S. cerevisiae deletion strains, locus YKL009W, strain mrt4, stronger effect = lower value",0.963
same,normalized growth,"S. cerevisiae deletion strains, locus YKL068W, stronger effect = lower value",0.993
same,normalized growth,"S. cerevisiae deletion strains, locus YKL085W, strain MDH1 (second series), stronger effect = lower value",0.99
same,normalized growth,"S. cerevisiae deletion strains, locus YKL085W, strain MDH1, stronger effect = lower value",0.99
same,normalized growth,"S. cerevisiae deletion strains, locus YKL160W, strain elf1, stronger effect = lower value",0.914
same,normalized growth,"S. cerevisiae deletion strains, locus YKL190W, strain CNB1, stronger effect = lower value",0.974
same,normalized growth,"S. cerevisiae deletion strains, locus YKR001C, strain vps1, stronger effect = lower value",0.939
same,normalized growth,"S. cerevisiae deletion strains, locus YKR026C, strain gcn3, stronger effect = lower value",1.03
same,normalized growth,"S. cerevisiae deletion strains, locus YKR091W, strain srl3, stronger effect = lower value",1.01
same,normalized growth,"S. cerevisiae deletion strains, locus YLL001W, strain dnm1, stronger effect = lower value",0.893 (active)
same,normalized growth,"S. cerevisiae deletion strains, locus YLL026W, stronger effect = lower value",0.988
same,normalized growth,"S. cerevisiae deletion strains, locus YLL041C, strain sdh2, stronger effect = lower value",1.02
same,normalized growth,"S. cerevisiae deletion strains, locus YLR027C, strain aat2, stronger effect = lower value",0.927
same,normalized growth,"S. cerevisiae deletion strains, locus YLR039C, strain RIC1, stronger effect = lower value",1.02
same,normalized growth,"S. cerevisiae deletion strains, locus YLR058C, strain SHM2, stronger effect = lower value",0.977
same,normalized growth,"S. cerevisiae deletion strains, locus YLR102C, strain apc9, stronger effect = lower value",0.993
same,normalized growth,"S. cerevisiae deletion strains, locus YLR113W, strain HOG1, stronger effect = lower value",0.967
same,normalized growth,"S. cerevisiae deletion strains, locus YLR221C, strain rsa3, stronger effect = lower value",0.932
same,normalized growth,"S. cerevisiae deletion strains, locus YLR258W, strain gsy2, stronger effect = lower value",0.981
same,normalized growth,"S. cerevisiae deletion strains, locus YLR262C, strain YPT6 (second series), stronger effect = lower value",1.06
same,normalized growth,"S. cerevisiae deletion strains, locus YLR262C, strain YPT6, stronger effect = lower value",1.04
same,normalized growth,"S. cerevisiae deletion strains, locus YLR268W, strain sec22, stronger effect = lower value",0.98
same,normalized growth,"S. cerevisiae deletion strains, locus YLR320W, strain mms22, stronger effect = lower value",0.784 (active)
same,normalized growth,"S. cerevisiae deletion strains, locus YLR330W, strain CHS5, stronger effect = lower value",0.995
same,normalized growth,"S. cerevisiae deletion strains, locus YLR342W, strain FKS1 (second series), stronger effect = lower value",0.94
same,normalized growth,"S. cerevisiae deletion strains, locus YLR342W, strain FKS1, stronger effect = lower value",0.936
same,normalized growth,"S. cerevisiae deletion strains, locus YLR357W, strain rsc2, stronger effect = lower value",0.877
same,normalized growth,"S. cerevisiae deletion strains, locus YLR370C, strain arc18, stronger effect = lower value",0.962
same,normalized growth,"S. cerevisiae deletion strains, locus YLR371W, strain rom2, stronger effect = lower value",0.989
same,normalized growth,"S. cerevisiae deletion strains, locus YLR384C, strain iki3, stronger effect = lower value",1.04
same,normalized growth,"S. cerevisiae deletion strains, locus YLR418C, strain cdc73, stronger effect = lower value",0.921
same,normalized growth,"S. cerevisiae deletion strains, locus YML016C, strain PPZ1, stronger effect = lower value",0.992
same,normalized growth,"S. cerevisiae deletion strains, locus YML032C, strain rad52, stronger effect = lower value",0.972
same,normalized growth,"S. cerevisiae deletion strains, locus YML120C, strain ndi1, stronger effect = lower value",0.939
same,normalized growth,"S. cerevisiae deletion strains, locus YML124C, strain tub3, stronger effect = lower value",1
same,normalized growth,"S. cerevisiae deletion strains, locus YMR058W, strain fet3, stronger effect = lower value",0.897 (active)
same,normalized growth,"S. cerevisiae deletion strains, locus YMR078C, strain ctf18, stronger effect = lower value",0.983
same,normalized growth,"S. cerevisiae deletion strains, locus YMR125W, strain sto1, stronger effect = lower value",0.995
same,normalized growth,"S. cerevisiae deletion strains, locus YMR129W, stronger effect = lower value",0.966
same,normalized growth,"S. cerevisiae deletion strains, locus YMR205C, strain PFK2, stronger effect = lower value",0.859 (active)
same,normalized growth,"S. cerevisiae deletion strains, locus YMR223W, strain ubp8, stronger effect = lower value",0.978
same,normalized growth,"S. cerevisiae deletion strains, locus YMR231W, strain pep5, stronger effect = lower value",1.02
same,normalized growth,"S. cerevisiae deletion strains, locus YMR263W, strain SAP30, stronger effect = lower value",0.986 and 0.997
same,normalized growth,"S. cerevisiae deletion strains, locus YMR307W, strain GAS1, stronger effect = lower value",1.04 and 0.999
same,normalized growth,"S. cerevisiae deletion strains, locus YNL067W, strain RPL9B, stronger effect = lower value",0.987
same,normalized growth,"S. cerevisiae deletion strains, locus YNL071W, strain lat1, stronger effect = lower value",1.01
same,normalized growth,"S. cerevisiae deletion strains, locus YNL128W, strain TEP1, stronger effect = lower value",0.965
same,normalized growth,"S. cerevisiae deletion strains, locus YNL153C, strain GIM3, stronger effect = lower value",0.974
same,normalized growth,"S. cerevisiae deletion strains, locus YNL183C, strain NPR1, stronger effect = lower value",0.937
same,normalized growth,"S. cerevisiae deletion strains, locus YNL197C, strain WHI3, stronger effect = lower value",1.1
same,normalized growth,"S. cerevisiae deletion strains, locus YNL209W, strain ssb2, stronger effect = lower value",1.02
same,normalized growth,"S. cerevisiae deletion strains, locus YNL224C, strain SQS1, stronger effect = lower value",1.01
same,normalized growth,"S. cerevisiae deletion strains, locus YNL233W, strain BNI4, stronger effect = lower value",0.985
same,normalized growth,"S. cerevisiae deletion strains, locus YNL248C, strain rpa49, stronger effect = lower value",0.878 (active)
same,normalized growth,"S. cerevisiae deletion strains, locus YNL250W, strain rad50, stronger effect = lower value",0.986
same,normalized growth,"S. cerevisiae deletion strains, locus YNL271C, strain bni1, stronger effect = lower value",1.01
same,normalized growth,"S. cerevisiae deletion strains, locus YNL298W, strain CLA4, stronger effect = lower value",1.01
same,normalized growth,"S. cerevisiae deletion strains, locus YNL307C, strain MCK1, stronger effect = lower value",0.927
same,normalized growth,"S. cerevisiae deletion strains, locus YNL322C, strain KRE1 (second series), stronger effect = lower value",1.03
same,normalized growth,"S. cerevisiae deletion strains, locus YNL322C, strain KRE1, stronger effect = lower value",0.99
same,normalized growth,"S. cerevisiae deletion strains, locus YNR049C, strain mso1, stronger effect = lower value",0.991
same,normalized growth,"S. cerevisiae deletion strains, locus YNR052C, strain pop2, stronger effect = lower value",0.996
same,normalized growth,"S. cerevisiae deletion strains, locus YOL006C, strain TOP1, stronger effect = lower value",0.848
same,normalized growth,"S. cerevisiae deletion strains, locus YOL012C, strain htz1",0.998
same,normalized growth,"S. cerevisiae deletion strains, locus YOL147C, strain pex11, stronger effect = lower value",1
same,normalized growth,"S. cerevisiae deletion strains, locus YOR001W, strain rrp6, stronger effect = lower value",0.817 (active)
same,normalized growth,"S. cerevisiae deletion strains, locus YOR061W, strain CKA2, stronger effect = lower value",0.972
same,normalized growth,"S. cerevisiae deletion strains, locus YOR069W, strain VPS5, stronger effect = lower value",0.991
same,normalized growth,"S. cerevisiae deletion strains, locus YOR070C, strain gyp1, stronger effect = lower value",0.963
same,normalized growth,"S. cerevisiae deletion strains, locus YOR080W, strain dia2, stronger effect = lower value",1
same,normalized growth,"S. cerevisiae deletion strains, locus YOR083W, strain WHI5 (second series), stronger effect = lower value",0.874
same,normalized growth,"S. cerevisiae deletion strains, locus YOR083W, strain WHI5, stronger effect = lower value",0.857 (active)
same,normalized growth,"S. cerevisiae deletion strains, locus YOR106W, strain vam3, stronger effect = lower value",0.92
same,normalized growth,"S. cerevisiae deletion strains, locus YOR136W, strain idh2, stronger effect = lower value",0.986
same,normalized growth,"S. cerevisiae deletion strains, locus YOR144C, strain elg1, stronger effect = lower value",1
same,normalized growth,"S. cerevisiae deletion strains, locus YOR184W, strain ser1, stronger effect = lower value",0.894
same,normalized growth,"S. cerevisiae deletion strains, locus YOR231W, strain MKK1, stronger effect = lower value",0.984
same,normalized growth,"S. cerevisiae deletion strains, locus YOR265W, strain rbl2, stronger effect = lower value",0.992
same,normalized growth,"S. cerevisiae deletion strains, locus YOR270C, strain vph1, stronger effect = lower value",0.449 (active)
same,normalized growth,"S. cerevisiae deletion strains, locus YOR290C, strain snf2, stronger effect = lower value",0.638 (active)
same,normalized growth,"S. cerevisiae deletion strains, locus YOR316C, strain cot1, stronger effect = lower value",0.995
same,normalized growth,"S. cerevisiae deletion strains, locus YPL051W, strain arl3, stronger effect = lower value",0.954
same,normalized growth,"S. cerevisiae deletion strains, locus YPL055C, strain LGE1, stronger effect = lower value",0.924
same,normalized growth,"S. cerevisiae deletion strains, locus YPL078C, strain atp4, stronger effect = lower value",0.956
same,normalized growth,"S. cerevisiae deletion strains, locus YPL106C, strain sse1, stronger effect = lower value",1.07
same,normalized growth,"S. cerevisiae deletion strains, locus YPL240C, strain hsp82, stronger effect = lower value",1.02
same,normalized growth,"S. cerevisiae deletion strains, locus YPL241C, strain CIN2, stronger effect = lower value",0.986 and 1
same,normalized growth,"S. cerevisiae deletion strains, locus YPL256C, strain CLN2, stronger effect = lower value",0.965
same,normalized growth,"S. cerevisiae deletion strains, locus YPR119W, strain clb2, stronger effect = lower value",0.995
same,normalized growth,"S. cerevisiae deletion strains, locus YPR141C, strain kar3, stronger effect = lower value",0.996
same,normalized growth,"S. cerevisiae deletion strains, locus YPR163C, strain tif3, stronger effect = lower value",1
same,normalized growth,"S. cerevisiae deletion strains, locus YPR167C, strain met16, stronger effect = lower value",0.986
same,normalized growth,"S. cerevisiae deletion strains, strain wtn01, stronger effect = lower value",0.989
same,normalized growth,"S. cerevisiae strains, strain wild type, stronger effect = lower value",0.993
